# Screening data (PubChem)
# Sampled rows, rich in hits. Any-hit rate of the full collection: about 3.8%.
# 697 NFkB inh: lowers PMA/ionomycin-induced NF-kB signal in 697 B cells. 697 B-cell NF-kB luciferase reporter, 16 h. inhibition, % at 4 µM. actives 0.33% (n = 330,000). AID 435022; in the data active = inhibition above about 35%
# Mdm2 MdmX PPI: inhibitors of human Mdm2/MdmX interaction | O15151+Q00987 | SaOS-2 split-luciferase Mdm2/MdmX complementation, luminescence | inhibition, % at 8 µM | actives 3% (n = 330,000);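 active = inhibition of at least 50% at 8 µM in the primary screen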
# Jurkat NFkB inh: lowers PMA/ionomycin-induced NF-kB signal in Jurkat cells; PMA/ionomycin-induced NF-kB luciferase reporter, luminescence; inhibition, % at 4 µM; actives 0.53% (n = 330,000); AID 435003; in the data active = inhibition above about 50%
# Beta cell apopt: beta cell apoptosis inhibition; INS-1E cytokine-induced death, ATP luminescence, 48 h; percent of positive-control rescue, neutral wells zero; protection from apoptosis, % (concentration not given with the values); actives 0.8% (n = 300,000); AID 435005;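 active = Every replicate reaches about 75%, or at least half do and their mean reaches it too, limit read from the data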;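 note: 0% = cytokine-treated negative control wells and 100% = positive control rescue; higher means more ATP so stronger rescue from cytokine killing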
# Bfl-1 A1 inh: inhibitors of the anti-apoptotic protein A1, read as caspase activation | MEF A1-2A-BIM cells, Caspase-Glo 3/7 luminescence, 3 h; percent of clofoctol response, vehicle zero | caspase activation, % (no concentration beside the values) | actives 0.066% (n = 330,000);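 active = over half of replicate activation scores above 10%, or exactly half above 10 with the replicate mean above 10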
# NTR1 ag: NTR1 (human) agonism | P30989 | NTR1-U2OS beta-arrestin-GFP spot imaging, agonist mode | activation, % at 20 µM | actives 0.17% (n = 330,000);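 active = activation at or above 40% of the spot to cytoplasm intensity ratio, with at least 20 cells analyzed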;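 note: 0% = DMSO without peptide and 100% = 100 nM NTR1 peptide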
# Target sequence (P30989 whole entry, looked up): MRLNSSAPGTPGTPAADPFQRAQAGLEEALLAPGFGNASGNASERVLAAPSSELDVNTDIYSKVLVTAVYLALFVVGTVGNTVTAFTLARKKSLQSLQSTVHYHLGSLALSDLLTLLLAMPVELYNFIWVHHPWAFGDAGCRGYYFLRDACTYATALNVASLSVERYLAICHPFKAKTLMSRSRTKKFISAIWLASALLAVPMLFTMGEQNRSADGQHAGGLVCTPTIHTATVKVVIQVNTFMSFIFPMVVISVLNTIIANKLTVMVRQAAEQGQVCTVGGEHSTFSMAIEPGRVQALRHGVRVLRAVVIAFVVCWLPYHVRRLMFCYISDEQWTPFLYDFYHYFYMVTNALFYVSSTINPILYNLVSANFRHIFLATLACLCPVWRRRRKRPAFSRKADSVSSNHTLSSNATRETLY
# Jurkat NFkB conf: inhibitors of the PMA/ionomycin-induced NF-kB reporter in Jurkat cells, retest | shares compounds with Jurkat NFkB inh | Jurkat NF-kB luciferase, 16 h | inhibition, % at 4 µM | actives 27% (n = 2,700) | AID 435020;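 active = inhibition reaching about 45% at 4 µM in either replicate, limit read from the data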;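 note: plate controls were PMA/ionomycin stimulated DMSO wells for no effect and unstimulated DMSO wells for full effect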
# Active calls of the source: *; nt = not tested or not shown.
SMILES,697 NFkB inh,Mdm2 MdmX PPI,Jurkat NFkB inh,Beta cell apopt,Bfl-1 A1 inh,NTR1 ag,Jurkat NFkB conf
Cn1cc(-c2nnnn2-c2ccc(Cl)cc2)c(=O)c2ccccc21,11.1,29.5,11.2,1.6,0.3,0.7,nt
Cc1nc(-c2cccc(NC(=O)c3ccco3)c2)cs1,7.0,-4.8,-21.6,-8.8,0.6,0.2,nt
CC(=O)c1cccc(NC(=O)CN2C(=O)C(=O)N(Cc3ccco3)C2=O)c1,13.0,23.2,3.7,-1.4,0.2,0.6,nt
CCOC(=O)CSc1nc2ccc(C)cc2cc1C#N,-110.4,-157.1,-146.6,-0.9,-1.1,2.6,nt
CC(=O)O[C@H]1C(=O)[C@@]2(C)C([C@H](OC(=O)c3ccccc3)[C@]3(O)C[C@H](OC(=O)[C@H](O)[C@@H](NC(=O)c4ccccc4)c4ccccc4)C(C)=C1C3(C)C)[C@]1(OC(C)=O)CO[C@@H]1C[C@H]2O (stereo not given in full),-34.6,42.5,67.1*,22.5,-0.4,0.2,69.8*
COc1cc(SC)ccc1C(=O)Nc1ccccn1,-221.1,-174.1,-166.1,4.3,-3.3,-0.4,-96.2
COc1ccc(N=C2C(=Nc3ccc(OC)cc3)N(c3ccc(N(C)C)cc3)C(=S)N2c2ccc(OC)cc2)cc1,29.6,47.3,70.4*,-4.5,-0.3,1.3,-40.9
CCOC(=O)CSc1nc2cc(C)ccc2cc1C#N,-118.7,-72.7,-156.4,-4.2,0.5,2.4,-88.6
CN1CCC(N(C)C(=O)c2ccccc2F)CC1,3.6,16.3,-7.2,2.7,-1.2,-0.2,nt
O=C(NCc1ccco1)C1CC(c2ccc(Cl)c(Cl)c2)=NO1 (stereo not given),2.6,35.1,51.9*,6.4,-0.9,4.0,15.4
CSc1nc2nccc(-c3ccc(Cl)cc3)n2n1,-21.4,47.2,-13.6,-2.2,-0.2,-0.9,nt
COc1cccc(Oc2cnc(N)nc2-c2ccc(OC)cc2O)c1,-47.8,40.3,50.3*,3.1,-0.6,0.1,15.4
Cn1c(-c2nnn(-c3ccc(F)cc3)n2)cc2ccccc21,-141.5,-243.4,-140.4,-1.3,-6.3,3.1,nt
COCCN(CCOC)c1ncnc2c1cnn2-c1ccccc1,9.0,-6.3,-14.8,-0.3,0.2,-0.5,nt
O=C(CNc1cccc2ccccc12)N/N=C/c1ccc[nH]1,8.5,-11.0,59.3*,7.4,1.1,0.6,-3.2
COc1ccc(N2C(=S)N(C(=O)c3ccccc3)C(=Nc3ccccc3)C2=Nc2ccccc2)cc1,-225.4,-106.1,-176.1,9.0,-8.0,3.0,-63.0
CCN(CC)S(=O)(=O)c1cccc(C(=O)N/N=C/c2cc(OC)c(O)c(OC)c2)c1,10.0,2.6,12.7,1.2,-0.2,0.5,nt
c1ccc(CSc2ccc(-c3ccccn3)nn2)cc1,-186.7,7.5,-160.3,86.6*,-2.3,0.3,-86.9
O=C(CCNS(=O)(=O)c1ccccc1F)N1CCN(C/C=C/c2ccccc2)CC1,-8.8,-13.9,10.7,6.5,0.4,0.4,nt
CCOc1cc(CNc2ccc3c(c2)OCCO3)cc(Br)c1OCC(N)=O,-28.6,21.5,7.1,-7.0,-0.1,0.2,nt
CCOc1cc(/C=N/Nc2cccc(C(=O)O)c2)ccc1OC(=O)c1ccccc1,-20.0,-16.2,57.6*,nt,nt,-0.8,-20.5
Cc1cccc(N2CCCC2=Nc2ccc(Br)cc2C#N)c1,6.0,19.6,62.0*,-0.6,0.1,2.9,8.9
Cc1cc(N/C=C/C(=O)c2cccs2)ccc1F,-124.6,-146.7,-110.9,nt,-8.6,1.7,nt
COc1ccc(NC(=O)CNC(=O)c2nn(-c3ccc(OC)c(OC)c3)c(=O)c3ccccc23)c(OC)c1,16.1,4.2,6.1,9.0,-0.6,-0.9,nt
CCOC(=O)c1c(C)[nH]c(C(=O)N/N=C/c2ccc(OC)c(OC)c2)c1C,-21.7,47.9,55.4*,19.6,0.6,0.6,10.5
CCOc1ccc(C(=O)NC(=S)Nc2cccc(S(=O)(=O)NC3=NCCC3)c2)cc1,5.1,49.7,59.6*,2.7,0.2,2.0,34.5
Cc1ncoc1C(=O)NC1CCCc2c1cnn2-c1ccc(C(C)(C)C)cc1 (stereo not given),27.5,15.4,59.6*,nt,nt,3.3,59.0*
CCc1cc(C(=O)NC2CCCc3c2cnn3-c2cccc(C)c2C)n(C)n1 (stereo not given),34.6,8.9,78.8*,98.6*,-1.5,-0.7,76.5*
